Data from ChEMBL document CHEMBL2218924, “A broad activity screen in support of a chemogenomic map for kinase signalling research and drug discovery” (Biochem J, 2013).

Assays:
[1] = biological target: Death-associated protein kinase 1 (Homo sapiens) (UniProt P53355); details: at 10 µM
[2] = biological target: Death-associated protein kinase 2 (Homo sapiens) (UniProt Q9UIK4); details: at 1 µM
[3] = biological target: Death-associated protein kinase 2 (Homo sapiens) (UniProt Q9UIK4); details: at 10 µM
[4] = biological target: T1, Discoidin domain-containing receptor 2 (Homo sapiens) (UniProt Q16832); details: at 1 µM
T1 sequence (whole entry): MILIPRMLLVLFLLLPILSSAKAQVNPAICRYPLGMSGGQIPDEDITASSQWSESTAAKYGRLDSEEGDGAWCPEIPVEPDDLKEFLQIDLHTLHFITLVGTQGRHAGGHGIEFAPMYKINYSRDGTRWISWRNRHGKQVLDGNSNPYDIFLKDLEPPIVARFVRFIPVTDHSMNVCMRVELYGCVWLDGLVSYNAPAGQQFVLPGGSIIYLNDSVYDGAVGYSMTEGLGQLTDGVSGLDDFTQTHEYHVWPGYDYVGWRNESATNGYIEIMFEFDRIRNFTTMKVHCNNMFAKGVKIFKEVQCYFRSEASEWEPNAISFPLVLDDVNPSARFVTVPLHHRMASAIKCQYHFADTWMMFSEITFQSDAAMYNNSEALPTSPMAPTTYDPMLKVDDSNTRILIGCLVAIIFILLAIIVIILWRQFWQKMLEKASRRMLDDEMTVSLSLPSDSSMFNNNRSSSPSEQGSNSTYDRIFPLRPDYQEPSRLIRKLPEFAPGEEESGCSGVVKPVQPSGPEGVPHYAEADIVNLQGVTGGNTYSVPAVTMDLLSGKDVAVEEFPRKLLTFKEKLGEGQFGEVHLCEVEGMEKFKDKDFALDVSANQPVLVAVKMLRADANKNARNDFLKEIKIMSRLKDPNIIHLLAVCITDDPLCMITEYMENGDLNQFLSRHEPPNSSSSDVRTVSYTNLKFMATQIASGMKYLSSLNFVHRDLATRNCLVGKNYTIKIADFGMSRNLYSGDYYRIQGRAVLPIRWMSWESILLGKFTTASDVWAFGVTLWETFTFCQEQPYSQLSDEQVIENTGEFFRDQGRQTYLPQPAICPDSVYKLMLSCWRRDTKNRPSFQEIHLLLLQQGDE

[5] = biological target: T1, Discoidin domain-containing receptor 2 (Homo sapiens); details: at 10 µM
[6] = biological target: T2, Myotonin-protein kinase (Homo sapiens) (UniProt Q09013); details: at 1 µM
T2 sequence (whole entry): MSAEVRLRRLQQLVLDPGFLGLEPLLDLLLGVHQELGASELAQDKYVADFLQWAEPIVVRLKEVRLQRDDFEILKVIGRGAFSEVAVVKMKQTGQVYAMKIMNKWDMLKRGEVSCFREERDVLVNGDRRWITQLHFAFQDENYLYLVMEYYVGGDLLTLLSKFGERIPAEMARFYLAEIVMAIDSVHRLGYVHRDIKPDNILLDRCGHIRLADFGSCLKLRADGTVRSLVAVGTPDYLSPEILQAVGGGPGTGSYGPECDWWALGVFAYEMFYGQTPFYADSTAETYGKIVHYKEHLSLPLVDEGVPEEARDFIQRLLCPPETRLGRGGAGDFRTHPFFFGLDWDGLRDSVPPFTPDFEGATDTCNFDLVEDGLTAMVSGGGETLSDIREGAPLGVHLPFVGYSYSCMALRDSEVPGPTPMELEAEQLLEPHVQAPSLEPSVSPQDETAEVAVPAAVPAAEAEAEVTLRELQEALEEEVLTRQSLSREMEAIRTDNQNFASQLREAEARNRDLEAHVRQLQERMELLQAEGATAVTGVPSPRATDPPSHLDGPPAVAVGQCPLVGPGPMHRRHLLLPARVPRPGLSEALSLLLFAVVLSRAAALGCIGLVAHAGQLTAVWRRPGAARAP

[7] = biological target: T2, Myotonin-protein kinase (Homo sapiens); details: at 10 µM
[8] = biological target: T3, Serine/threonine-protein kinase 17A (Homo sapiens) (UniProt Q9UEE5); details: at 1 µM
T3 sequence (whole entry): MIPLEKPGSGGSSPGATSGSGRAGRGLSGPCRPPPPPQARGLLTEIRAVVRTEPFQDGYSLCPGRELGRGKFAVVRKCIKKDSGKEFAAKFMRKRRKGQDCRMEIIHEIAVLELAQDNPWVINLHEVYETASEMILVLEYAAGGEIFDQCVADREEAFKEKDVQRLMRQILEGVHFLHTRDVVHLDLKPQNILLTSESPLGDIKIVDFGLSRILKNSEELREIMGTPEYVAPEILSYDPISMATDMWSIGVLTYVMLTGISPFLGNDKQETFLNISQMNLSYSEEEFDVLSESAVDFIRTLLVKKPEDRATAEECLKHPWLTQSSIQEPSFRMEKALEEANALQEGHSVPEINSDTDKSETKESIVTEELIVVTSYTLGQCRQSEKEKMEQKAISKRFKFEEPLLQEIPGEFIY

[9] = biological target: T3, Serine/threonine-protein kinase 17A (Homo sapiens); details: at 10 µM
[10] = biological target: T4, Ephrin type-A receptor 1 (Homo sapiens) (UniProt P21709); details: at 1 µM
T4 sequence (whole entry): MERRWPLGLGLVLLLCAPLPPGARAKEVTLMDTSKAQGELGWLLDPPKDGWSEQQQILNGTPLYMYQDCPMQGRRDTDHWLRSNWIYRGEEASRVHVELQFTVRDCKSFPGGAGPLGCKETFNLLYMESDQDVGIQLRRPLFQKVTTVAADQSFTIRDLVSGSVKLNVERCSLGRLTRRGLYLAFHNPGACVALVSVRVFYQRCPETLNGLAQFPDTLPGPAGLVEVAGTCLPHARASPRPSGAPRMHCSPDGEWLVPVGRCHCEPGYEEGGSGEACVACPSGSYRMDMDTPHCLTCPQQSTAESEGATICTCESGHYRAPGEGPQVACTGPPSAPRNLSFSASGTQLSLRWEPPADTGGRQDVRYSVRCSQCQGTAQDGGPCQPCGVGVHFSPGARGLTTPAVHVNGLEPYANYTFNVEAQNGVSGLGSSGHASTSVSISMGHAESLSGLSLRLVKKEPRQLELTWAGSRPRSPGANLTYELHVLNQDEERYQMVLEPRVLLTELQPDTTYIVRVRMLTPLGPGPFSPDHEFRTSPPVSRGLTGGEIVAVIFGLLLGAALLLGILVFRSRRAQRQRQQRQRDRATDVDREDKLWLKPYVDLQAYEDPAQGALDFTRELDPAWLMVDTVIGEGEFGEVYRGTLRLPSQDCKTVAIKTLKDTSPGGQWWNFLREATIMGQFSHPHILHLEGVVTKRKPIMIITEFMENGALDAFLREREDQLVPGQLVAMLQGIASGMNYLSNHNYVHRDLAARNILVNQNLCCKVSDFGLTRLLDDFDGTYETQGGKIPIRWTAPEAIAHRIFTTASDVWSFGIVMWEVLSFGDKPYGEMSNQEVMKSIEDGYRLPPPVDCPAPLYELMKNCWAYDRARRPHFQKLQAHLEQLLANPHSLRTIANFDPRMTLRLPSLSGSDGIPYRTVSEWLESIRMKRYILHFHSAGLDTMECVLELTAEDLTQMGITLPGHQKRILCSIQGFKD

[11] = biological target: T4, Ephrin type-A receptor 1 (Homo sapiens); details: at 10 µM
[12] = biological target: Ephrin type-A receptor 2 (Homo sapiens) (UniProt P29317); details: at 1 µM
Sequence of Ephrin type-A receptor 2 (Homo sapiens) (P29317 whole entry): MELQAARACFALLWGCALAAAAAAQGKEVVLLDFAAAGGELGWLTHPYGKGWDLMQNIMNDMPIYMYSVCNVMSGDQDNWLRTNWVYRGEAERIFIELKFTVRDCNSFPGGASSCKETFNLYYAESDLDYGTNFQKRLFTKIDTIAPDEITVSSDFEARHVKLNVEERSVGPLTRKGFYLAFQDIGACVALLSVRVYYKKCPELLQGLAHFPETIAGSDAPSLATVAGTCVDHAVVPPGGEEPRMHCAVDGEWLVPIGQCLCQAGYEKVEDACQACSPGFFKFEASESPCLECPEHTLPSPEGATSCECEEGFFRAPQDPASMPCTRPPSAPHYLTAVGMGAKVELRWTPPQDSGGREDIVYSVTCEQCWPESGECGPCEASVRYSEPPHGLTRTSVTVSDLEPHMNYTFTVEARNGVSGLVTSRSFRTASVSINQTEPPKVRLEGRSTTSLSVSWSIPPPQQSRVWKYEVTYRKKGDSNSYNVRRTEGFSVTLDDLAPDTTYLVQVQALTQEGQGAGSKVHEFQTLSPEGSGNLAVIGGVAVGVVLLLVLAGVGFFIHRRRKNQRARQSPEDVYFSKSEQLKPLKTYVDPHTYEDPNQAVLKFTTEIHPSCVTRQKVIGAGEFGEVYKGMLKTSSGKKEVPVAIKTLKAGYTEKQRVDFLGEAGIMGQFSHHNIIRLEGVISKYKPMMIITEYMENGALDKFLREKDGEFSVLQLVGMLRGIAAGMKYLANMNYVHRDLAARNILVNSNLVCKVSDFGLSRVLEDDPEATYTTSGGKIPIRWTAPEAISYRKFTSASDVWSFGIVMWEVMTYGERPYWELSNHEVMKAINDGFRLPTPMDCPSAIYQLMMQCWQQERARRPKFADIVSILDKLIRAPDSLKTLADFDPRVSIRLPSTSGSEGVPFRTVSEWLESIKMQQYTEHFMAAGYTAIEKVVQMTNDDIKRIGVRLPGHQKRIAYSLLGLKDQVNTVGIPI

[13] = biological target: Ephrin type-A receptor 2 (Homo sapiens) (UniProt P29317); details: at 10 µM
[14] = biological target: T5, Ephrin type-A receptor 3 (Homo sapiens) (UniProt P29320); details: at 1 µM
T5 sequence (whole entry): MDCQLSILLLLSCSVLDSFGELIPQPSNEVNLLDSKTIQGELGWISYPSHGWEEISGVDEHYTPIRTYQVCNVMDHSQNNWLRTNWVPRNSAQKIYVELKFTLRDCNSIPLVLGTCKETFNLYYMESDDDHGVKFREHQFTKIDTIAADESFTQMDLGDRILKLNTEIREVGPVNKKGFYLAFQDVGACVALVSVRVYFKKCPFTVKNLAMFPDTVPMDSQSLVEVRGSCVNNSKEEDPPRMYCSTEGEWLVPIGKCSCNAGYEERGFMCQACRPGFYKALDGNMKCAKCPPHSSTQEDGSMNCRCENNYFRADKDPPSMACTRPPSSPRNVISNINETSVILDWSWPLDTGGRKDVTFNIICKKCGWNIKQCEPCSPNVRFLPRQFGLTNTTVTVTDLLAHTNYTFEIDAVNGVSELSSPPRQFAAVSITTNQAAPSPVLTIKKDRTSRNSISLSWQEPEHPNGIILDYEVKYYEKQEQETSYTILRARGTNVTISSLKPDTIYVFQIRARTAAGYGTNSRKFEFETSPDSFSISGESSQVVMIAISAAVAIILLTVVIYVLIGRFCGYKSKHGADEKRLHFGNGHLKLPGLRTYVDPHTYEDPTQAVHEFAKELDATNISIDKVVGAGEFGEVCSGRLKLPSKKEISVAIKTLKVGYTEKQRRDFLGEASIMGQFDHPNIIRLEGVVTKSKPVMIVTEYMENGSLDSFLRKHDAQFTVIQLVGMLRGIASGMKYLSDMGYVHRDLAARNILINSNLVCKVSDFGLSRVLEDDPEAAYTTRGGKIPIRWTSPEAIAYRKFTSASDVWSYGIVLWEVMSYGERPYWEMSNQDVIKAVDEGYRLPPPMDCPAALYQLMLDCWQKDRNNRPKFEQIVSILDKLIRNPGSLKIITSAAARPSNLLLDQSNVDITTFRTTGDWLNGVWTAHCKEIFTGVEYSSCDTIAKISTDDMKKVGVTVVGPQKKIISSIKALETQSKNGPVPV

[15] = biological target: T6, Serine/threonine-protein kinase DCLK2 (Homo sapiens) (UniProt Q8N568); details: at 10 µM
T6 sequence (whole entry): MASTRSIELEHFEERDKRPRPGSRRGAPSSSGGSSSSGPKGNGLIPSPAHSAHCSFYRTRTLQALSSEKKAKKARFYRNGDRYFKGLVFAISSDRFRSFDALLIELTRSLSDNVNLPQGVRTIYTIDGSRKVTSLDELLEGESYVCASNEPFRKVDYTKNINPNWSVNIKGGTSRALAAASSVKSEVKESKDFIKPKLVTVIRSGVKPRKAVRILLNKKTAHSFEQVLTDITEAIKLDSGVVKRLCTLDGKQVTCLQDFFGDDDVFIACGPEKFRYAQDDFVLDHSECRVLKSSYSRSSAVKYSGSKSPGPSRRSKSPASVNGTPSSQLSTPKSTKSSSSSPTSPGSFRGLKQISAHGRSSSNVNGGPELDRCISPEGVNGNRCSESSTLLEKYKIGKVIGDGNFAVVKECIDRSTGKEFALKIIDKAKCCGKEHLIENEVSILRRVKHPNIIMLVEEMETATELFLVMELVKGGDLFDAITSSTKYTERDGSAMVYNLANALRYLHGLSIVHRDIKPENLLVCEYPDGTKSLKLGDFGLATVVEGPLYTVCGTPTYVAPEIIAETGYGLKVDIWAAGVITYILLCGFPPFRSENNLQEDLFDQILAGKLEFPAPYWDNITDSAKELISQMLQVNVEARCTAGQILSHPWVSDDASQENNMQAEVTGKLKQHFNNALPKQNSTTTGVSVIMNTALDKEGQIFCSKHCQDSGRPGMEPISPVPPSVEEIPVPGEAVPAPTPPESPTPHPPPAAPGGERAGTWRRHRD

[16] = biological target: T7, Dual specificity tyrosine-phosphorylation-regulated kinase 2 (Homo sapiens) (UniProt Q92630); details: at 1 µM
T7 sequence (whole entry): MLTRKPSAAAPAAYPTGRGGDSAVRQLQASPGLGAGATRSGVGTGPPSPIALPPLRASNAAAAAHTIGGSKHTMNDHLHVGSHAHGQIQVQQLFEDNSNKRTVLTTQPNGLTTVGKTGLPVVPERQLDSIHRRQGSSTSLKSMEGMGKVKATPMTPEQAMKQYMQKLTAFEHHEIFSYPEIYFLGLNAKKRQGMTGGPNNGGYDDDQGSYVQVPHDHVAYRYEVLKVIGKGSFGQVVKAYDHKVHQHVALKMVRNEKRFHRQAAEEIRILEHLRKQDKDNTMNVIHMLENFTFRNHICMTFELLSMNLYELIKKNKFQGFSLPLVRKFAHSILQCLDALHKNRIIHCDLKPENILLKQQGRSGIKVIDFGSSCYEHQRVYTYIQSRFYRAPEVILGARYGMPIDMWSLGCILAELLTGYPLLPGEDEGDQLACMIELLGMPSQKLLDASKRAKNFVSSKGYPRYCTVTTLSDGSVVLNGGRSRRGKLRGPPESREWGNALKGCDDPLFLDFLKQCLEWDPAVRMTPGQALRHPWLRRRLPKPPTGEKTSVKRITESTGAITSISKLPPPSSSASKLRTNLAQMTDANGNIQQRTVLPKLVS

[17] = biological target: T7, Dual specificity tyrosine-phosphorylation-regulated kinase 2 (Homo sapiens); details: at 10 µM
[18] = biological target: T6, Serine/threonine-protein kinase DCLK2 (Homo sapiens); details: at 1 µM

Sequence of Death-associated protein kinase 1 (Homo sapiens) (P53355 whole entry, looked up): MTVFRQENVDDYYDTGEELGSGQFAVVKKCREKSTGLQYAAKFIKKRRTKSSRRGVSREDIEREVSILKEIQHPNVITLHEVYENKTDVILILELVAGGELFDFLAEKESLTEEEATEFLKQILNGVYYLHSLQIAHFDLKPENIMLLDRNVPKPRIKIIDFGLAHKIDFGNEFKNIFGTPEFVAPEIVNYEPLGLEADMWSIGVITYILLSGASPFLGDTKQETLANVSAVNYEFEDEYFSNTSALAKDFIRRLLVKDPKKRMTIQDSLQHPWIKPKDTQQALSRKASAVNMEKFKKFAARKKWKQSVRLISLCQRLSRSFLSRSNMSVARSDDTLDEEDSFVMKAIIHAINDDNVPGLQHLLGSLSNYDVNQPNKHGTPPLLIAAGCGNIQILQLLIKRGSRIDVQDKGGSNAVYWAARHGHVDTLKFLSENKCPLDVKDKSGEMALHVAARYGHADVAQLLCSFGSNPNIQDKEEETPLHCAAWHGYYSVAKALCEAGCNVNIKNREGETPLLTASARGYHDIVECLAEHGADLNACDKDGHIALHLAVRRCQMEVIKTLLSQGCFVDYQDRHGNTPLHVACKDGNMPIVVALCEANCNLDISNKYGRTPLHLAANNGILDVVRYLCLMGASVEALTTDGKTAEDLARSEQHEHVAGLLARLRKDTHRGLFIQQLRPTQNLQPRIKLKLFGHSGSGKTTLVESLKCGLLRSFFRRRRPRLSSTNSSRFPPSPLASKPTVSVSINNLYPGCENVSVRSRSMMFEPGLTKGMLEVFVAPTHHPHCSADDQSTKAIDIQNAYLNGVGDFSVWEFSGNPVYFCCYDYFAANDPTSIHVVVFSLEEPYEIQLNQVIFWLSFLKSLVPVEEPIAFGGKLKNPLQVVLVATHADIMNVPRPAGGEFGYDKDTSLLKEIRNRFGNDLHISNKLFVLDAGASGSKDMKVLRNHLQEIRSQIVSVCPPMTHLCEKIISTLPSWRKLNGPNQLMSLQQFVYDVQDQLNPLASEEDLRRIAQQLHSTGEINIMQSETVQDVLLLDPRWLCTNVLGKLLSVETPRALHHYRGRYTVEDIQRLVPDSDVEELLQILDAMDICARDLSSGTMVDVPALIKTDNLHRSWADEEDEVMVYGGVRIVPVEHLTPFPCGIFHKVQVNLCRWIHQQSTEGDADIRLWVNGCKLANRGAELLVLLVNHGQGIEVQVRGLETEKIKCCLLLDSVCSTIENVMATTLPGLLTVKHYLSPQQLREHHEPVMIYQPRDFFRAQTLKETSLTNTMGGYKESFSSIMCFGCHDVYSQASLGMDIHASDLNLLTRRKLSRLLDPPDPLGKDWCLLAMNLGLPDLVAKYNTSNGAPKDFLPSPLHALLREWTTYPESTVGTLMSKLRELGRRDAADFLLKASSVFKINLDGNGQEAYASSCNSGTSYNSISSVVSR
Sequence of Death-associated protein kinase 2 (Homo sapiens) (Q9UIK4 whole entry, looked up, the tested form may be a part): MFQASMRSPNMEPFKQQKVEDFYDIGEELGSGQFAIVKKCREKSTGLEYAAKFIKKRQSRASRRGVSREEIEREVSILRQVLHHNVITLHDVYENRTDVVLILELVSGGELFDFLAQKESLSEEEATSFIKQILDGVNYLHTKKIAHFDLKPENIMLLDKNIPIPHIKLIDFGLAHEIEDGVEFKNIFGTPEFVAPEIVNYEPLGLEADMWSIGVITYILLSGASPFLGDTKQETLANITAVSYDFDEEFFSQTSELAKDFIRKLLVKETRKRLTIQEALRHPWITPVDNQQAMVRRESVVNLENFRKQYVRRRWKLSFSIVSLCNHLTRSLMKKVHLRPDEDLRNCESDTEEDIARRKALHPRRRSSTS

SMILES | residual activity [1] [%] | residual activity [2] [%] | residual activity [3] [%] | residual activity [4] [%] | residual activity [5] [%] | residual activity [6] [%] | residual activity [7] [%] | residual activity [8] [%] | residual activity [9] [%] | residual activity [10] [%] | residual activity [11] [%] | residual activity [12] [%] | residual activity [13] [%] | residual activity [14] [%] | residual activity [15] [%] | residual activity [16] [%] | residual activity [17] [%] | residual activity [18] [%]
N#Cc1cnc2cnc(NCc3cccnc3)cc2c1Nc1ccc(F)c(Cl)c1 | 55 | 14 | 2 | 80 | 53 | 100 | 69 | 30 | 32 | 95 | 79 | 96 | 87 | 96 |  |  |  | 
c1ccc(-c2n[nH]cc2-c2ccnc3ccccc23)nc1 | 88 | 103 |  | 102 | 98 | 127 | 140 |  |  | 90 | 90 | 102 | 95 | 99 | 101 | 89 | 104 | 
Nc1n[nH]c2nnc(-c3c(-c4ccccc4)nn4ccccc34)cc12 | 88 | 95 | 99 | 94 | 74 | 92 | 75 | 83 | 117 | 96 | 66 | 91 | 95 | 94 | 75 | 94 | 88 | 128
O=C1Nc2ccc(Br)cc2/C1=C\c1cc2c([nH]1)CCCC2 |  |  |  | 110 |  | 115 | 130 | 48 | 40 |  | 105 | 112 | 97 | 108 |  | 97 | 99 | 
